Test results reported in the supplement of paper PMC10646978.
± gives the standard deviation.

Legend:
Settings in all cases: modulator concentration 10 µM
[1] = test system: RAW-Dual (murine macrophage reporter line); test: NF-kB reporter (SEAP) activity fold change vs agonist alone; higher = enhanced NF-kB activity
Method in brief: (§1)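 RAW-Dual murine macrophage reporter cells were plated at 50 000 per well in 384-well plates, pin-transferred compound to 10 μM final, and pre-incubated for 1 hour at 37 °C before a PRR agonist was added and the cells incubated overnight. NF-κB activity was read from supernatant SEAP with QUANTI-Blue at 620 nm absorbance, and IRF activity from Lucia luciferase with QUANTI-Luc by luminescence. Each signal was expressed as fold change by dividing by the mean agonist-only control on the same plate. Two replicate plates were averaged, with errors obtained by propagation.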

[2] = test system: RAW-Dual (murine macrophage reporter line); test: IRF reporter (Lucia luciferase) activity fold change vs agonist alone; higher = enhanced IRF activity
Method in brief: as §1

[3] = test system: RAW-Dual (murine macrophage reporter line); test: viability score (confluency relative to resting cells, overnight) (fraction); higher = more viable, active = viable (0.7 or more)
Method in brief: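 RAW-Dual macrophages in 384-well plates were treated overnight with compound at 10 μM final. IncuCyte imaging recorded confluency, and IncuCyte software built two confluency masks across every imaged well. The viability score expresses confluency relative to resting cells and was judged against a cutoff, which a compound met only if both masks exceeded 70% of resting cells.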

[4] = agonist: CpG ODN 1826 0.5 ug/mL

SMILES	NF-kB reporter [1, 4]	NF-kB reporter ([1]; agonist: LPS 0.1 ug/mL)	NF-kB reporter ([1]; agonist: MPLA […])	IRF reporter ([2]; agonist: 3'3'-cGAMP 10 ug/mL)	IRF reporter ([2]; agonist: LPS 0.1 ug/mL)	IRF reporter ([2]; agonist: MPLA […])	viability score [3]
Cc1cc2ncn(CC3CCN(C(=O)COc4ccc(F)cc4)CC3)c2cc1C.O=C(O)C(=O)O	0.724 ± 0.07	1.06 ± 0.1	0.931 ± 0.047	0.908 ± 0.064	0.916 ± 0.09	0.814 ± 0.26	1 (active)
O=C(O)c1ccc(NC(=O)c2cccc(F)c2)cc1	1.09 ± 0.091	1.01 ± 0.1	0.962 ± 0.061	0.963 ± 0.035	1.08 ± 0.056	0.994 ± 0.18	0.998 (active)
CCc1ccc(Cc2ccc3c(c2)[C@]2(OC3)O[C@H](CO)[C@@H](O)[C@H](O)[C@H]2O)cc1.O	1.04 ± 0.29	1.08 ± 0.054	1.07 ± 0.094	0.883 ± 0.033	1.04 ± 0.12	1.16 ± 0.26	0.987 (active)
O=[N+]([O-])c1ccc(-n2cccc2C=NNc2nc(N3CCCCC3)nc(N3CCCCC3)n2)cc1	0.994 ± 0.087	1.01 ± 0.12	0.926 ± 0.054	0.907 ± 0.039	1.38 ± 0.12	1.05 ± 0.1	1 (active)
Oc1cc(O)c2c(c1)OC(c1ccc(O)c(O)c1)C(O)C2 (centres undefined)	0.936 ± 0.098	0.859 ± 0.087	1.05 ± 0.1	0.891 ± 0.028	1.13 ± 0.17	1.29 ± 0.32	1.06 (active)
COc1ccc(C(O)CN2CCN(c3cccc(C)c3C)CC2)cc1OC (centres undefined)	0.724 ± 0.18	0.928 ± 0.095	0.95 ± 0.06	0.956 ± 0.054	0.873 ± 0.16	1.04 ± 0.12	0.997 (active)
Cc1ccc(S(=O)(=O)Nc2cc(-c3c(O)ccc4ccccc34)c(O)c3ccccc23)cc1	0.941 ± 0.073	0.994 ± 0.076	1.16 ± 0.11	0.337 ± 0.015	0.808 ± 0.047	0.611 ± 0.075	0.956 (active)
CC(C)NC(=O)CCn1c(=O)c2cc(Cl)ccc2n2c(SCc3ccc(F)cc3)nnc12	0.992 ± 0.077	1.01 ± 0.093	1.1 ± 0.06	1.02 ± 0.056	1.15 ± 0.19	1.41 ± 0.39	0.964 (active)
Cl.Cl.O=C1c2c(O)ccc(O)c2C(=O)c2c(NCCNCCO)ccc(NCCNCCO)c21	0.0718 ± 0.0057	0.065 ± 0.0036	0.125 ± 0.011	0.0431 ± 0.0042	0.0592 ± 0.012	0.0943 ± 0.0079	0.388 (inactive)
CCOc1ccc(Nc2nc(Nc3ccc(OCC)cc3)nc(N3CCOCC3)n2)cc1	0.35 ± 0.02	1.76 ± 0.13	2.82 ± 0.16	1.14 ± 0.083	4.42 ± 3	4.93 ± 2.5	0.762 (active)
Cc1ccc(S(=O)(=O)N=C(Nc2ccc([N+](=O)[O-])cc2)c2ccccc2)cc1	1.06 ± 0.075	1.13 ± 0.074	0.928 ± 0.06	0.958 ± 0.032	1.39 ± 0.32	1.22 ± 0.16	1 (active)
COc1ccc(-c2csc(NC(=O)CCc3ccccc3)c2C(=O)O)cc1	0.697 ± 0.1	0.809 ± 0.072	1.04 ± 0.15	0.957 ± 0.046	1.51 ± 0.12	1.63 ± 0.14	1.02 (active)
Cc1cc(CNS(=O)(=O)Cc2ccc(C(F)(F)F)cc2)c(C)o1	1.01 ± 0.087	0.963 ± 0.076	0.951 ± 0.044	1.26 ± 0.068	1.34 ± 0.083	1.37 ± 0.23	0.383 (inactive)
CCn1c(=O)c(-c2ccn[nH]2)cc2c(C)nc(N)nc21	0.877 ± 0.054	1.01 ± 0.093	1.17 ± 0.065	1.01 ± 0.048	1.33 ± 0.23	1.45 ± 0.53	1 (active)
CCOC(=O)C(CCc1ccccc1)NC(C)C(=O)N1C(C(=O)O)CC2CCCC21 (centres undefined)	1.01 ± 0.28	0.998 ± 0.068	1.07 ± 0.072	0.878 ± 0.055	1.28 ± 0.21	1.34 ± 0.23	0.989 (active)
CC(=O)Nc1ccc(C(=O)Nc2ccc(Cl)cn2)cc1	1.16 ± 0.099	1.1 ± 0.085	1.09 ± 0.11	0.942 ± 0.04	0.94 ± 0.086	1.09 ± 0.15	1.04 (active)
O=C(O)CCC(=O)c1ccc(-c2ccccc2)cc1	0.806 ± 0.11	0.842 ± 0.1	0.87 ± 0.07	0.931 ± 0.049	0.984 ± 0.087	0.999 ± 0.078	0.986 (active)
C=Cc1c(C)c2cc3nc(cc4[nH]c(cc5nc(cc1[nH]2)C(C)=C5CCC(=O)O)c(CCC(=O)OC)c4C)[C@@]1(C)C3=CC=C(C(=O)OC)C1C(=O)OC (some centres undefined) [Prestw-1105]	0.611 ± 0.075	0.869 ± 0.069	1.17 ± 0.16	0.131 ± 0.018	0.642 ± 0.13	0.457 ± 0.16	0.669 (inactive)
CC1CCc2nc(NC(=O)C3CCCN3S(C)(=O)=O)sc2C1 (centres undefined)	0.812 ± 0.037	1.03 ± 0.082	1.08 ± 0.057	0.983 ± 0.045	1.35 ± 0.27	1.44 ± 0.48	0.964 (active)
CN1CCN(CCCN2c3ccccc3Sc3ccc(Cl)cc32)CC1 [Prestw-399]	0.442 ± 0.026	0.845 ± 0.073	1.73 ± 0.048	1.23 ± 0.051	1.1 ± 0.085	1.46 ± 0.15	0.114 (inactive)
CCc1ccc2ncc(C#N)c(Nc3cc(OC)c(OC)c(OC)c3)c2c1.Cl	1.37 ± 0.071	1.24 ± 0.17	0.931 ± 0.066	0.712 ± 0.038	0.607 ± 0.078	0.725 ± 0.17	0.903 (active)
COc1ccc(CCNc2nnc(Cc3ccc(Cl)cc3)c(=O)[nH]2)cc1OC	0.928 ± 0.068	1.1 ± 0.089	0.877 ± 0.11	0.977 ± 0.05	1.07 ± 0.065	1.04 ± 0.08	1.02 (active)
CC(/C=C1\SC(=S)N(CC(=O)O)C1=O)=C\c1ccccc1	0.7 ± 0.036	0.822 ± 0.093	1.05 ± 0.094	0.977 ± 0.048	1.4 ± 0.29	1.66 ± 0.52	0.962 (active)
CCOC(=O)C1=C(C)NC(C)=C(C(=O)OC)C1c1ccccc1 (centres undefined)	0.884 ± 0.1	0.831 ± 0.057	1.63 ± 0.059	0.609 ± 0.085	0.896 ± 0.037	0.79 ± 0.06	0.946 (active)
CC1CC(=O)C2=C(C1)OC(N)=C(C#N)C2c1cccc2ccccc12 (centres undefined)	1.04 ± 0.059	1.06 ± 0.065	1.03 ± 0.11	0.988 ± 0.033	1.26 ± 0.088	1.24 ± 0.14	1 (active)
CC1=CC(=O)c2ccccc2C1=O	2.29 ± 0.12	1.31 ± 0.11	1.81 ± 0.2	0.357 ± 0.023	3.57 ± 0.25	1.33 ± 0.4	0.0798 (inactive)
COc1cccc2c1C(=O)c1c(O)c3c(c(O)c1C2=O)C[C@@](O)(C(=O)CO)C[C@@H]3O[C@@H]1C[C@H](N)[C@@H](O)[C@H](C)O1 [Prestw-1752]	0.219 ± 0.025	0.0896 ± 0.013	0.169 ± 0.016	0.264 ± 0.011	0.185 ± 0.05	0.33 ± 0.053	0.458 (inactive)
